# D1 antag – antagonists of human D1 dopamine receptor | P21728 | HEK293 TREx D1 cells, calcium flux, dopamine EC80; active compounds read low | activity change, negative = inhibition, % at 10 µM | 360,000 compounds, 3.2% hits | AID 504652; in the data active means activity change below about -30%; further: on the % scale 0 is the no-effect control and ±100 the full control effect
# Target sequence (P21728 whole entry, looked up): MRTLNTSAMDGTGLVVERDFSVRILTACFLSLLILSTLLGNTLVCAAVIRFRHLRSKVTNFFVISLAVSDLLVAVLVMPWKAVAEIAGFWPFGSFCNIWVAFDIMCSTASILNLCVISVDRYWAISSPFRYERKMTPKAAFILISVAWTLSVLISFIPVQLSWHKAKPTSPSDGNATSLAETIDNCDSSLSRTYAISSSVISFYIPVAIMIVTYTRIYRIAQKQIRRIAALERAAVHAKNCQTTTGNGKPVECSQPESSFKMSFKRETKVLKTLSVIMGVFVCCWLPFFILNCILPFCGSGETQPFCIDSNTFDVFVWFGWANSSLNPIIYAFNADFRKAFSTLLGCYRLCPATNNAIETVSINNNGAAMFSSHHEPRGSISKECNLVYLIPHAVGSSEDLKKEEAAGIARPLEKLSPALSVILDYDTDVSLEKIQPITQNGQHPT
#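 Inducible Hek293 Trex D1 cells (tetracycline, overnight, 30 C). Calcium dye 30–90 min RT. Antagonist mode: EC80 dopamine added after 180 s compound read.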
# ERG Ets-DNA blk – ERG Ets/DNA interaction inhibition; P11308; fluorescence polarization, His-ERG Ets domain / labelled DNA; Potency, µM (doses to about 76.9 µM), for inactives: top-dose FP activity, negative = inhibition, usual class: inhibitors; 370,000 compounds, 0.028% hits; AID 624246; active means well fitted inhibition curve with a large enough effect in the polarisation, with a control signal flat; inconclusive means small, poorly fitted or top-dose-only effect, or effect the other way, or a change in a side signal; inactive means no such curve, though single readings can be large or run the other way; the % refers to the polarisation;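 further: polarization taken with two DNA probes labelled with fluorescein and Texas red; potency means the concentration at half of the fitted maximal effect; % of control where 0% means no effect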
#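 His-tagged ERG Ets domain (1 uM in the protein solution; 300mM KCl, 50mM Tris-HCl, 1mM EDTA, 1mM DTT, pH 7.5) received compound, then a probe mix of 5 nM fluorescein-DNA and 100nM Texas-615-DNA. Fluorescence polarization was read for both dyes.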
# D1 potentiator – enhances dopamine response at the human D1 receptor | P21728 | HEK293 TREx D1 cells, calcium flux, dopamine EC20 potentiation | potentiation, % at 10 µM | 360,000 compounds, 0.036% hits | AID 504651; in the data active means potentiation above about 30%; further: 0% is about no effect
# D3 ag – D3 dopamine receptor (human) agonism | 410,000 compounds, 0.58% hits | AID 652048 | D3R DiscoveRx beta-arrestin cells, luminescence, 90 min | P35462 | max activation, %; in the data active means max activation above about 30%; further: 0% is about no effect
#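 Agonist-mode cell screen: cells plated at 1500/well and incubated overnight at 37 °C, then exposed to library compounds for 90 min at 37 °C. Detection reagent was added for 30–60 min at room temperature, and luminescence was read.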
# D1 ag – activates the human D1 dopamine receptor; activation, % at 2 µM; AID 504660; HEK293 T-REx D1 cells, calcium flux, agonist mode; 360,000 compounds, 1% hits; P21728; in the data active means activation above about 30%; further: 0% is about no effect
#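 Inducible HEK293 T-REx D1 cells, force-coupled to calcium signalling, were plated at 4000 cells/well with tetracycline and held overnight at 30 C. After no-wash calcium dye loading, compound-evoked calcium rise over 180 s flagged agonists.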
# DRD3 antagonist – blocks the human D3 dopamine receptor. P35462. D3R cells, DiscoveRx beta-arrestin luminescence, antagonist mode; active compounds read low. max response, negative = inhibition, %. 360,000 compounds, 2.5% hits. AID 652054; in the data active means max response below about -50%; inconclusive means no clear call, values can overlap the other calls; further: on the % scale 0 is the no-effect control and ±100 the full control effect
#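 Cells expressing the human receptor were seeded at 1500 cells/well, incubated overnight at 37 degrees C in 5% CO2, then exposed to library compounds with dopamine controls for 90 minutes at 37 degrees C before luminescent detection.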
# Active calls of the source: *; ? = inconclusive; · = no result given; ! = not active in a repeat; [ ] = remark or other dose. Hits are enriched below; roughly 6.1% of the tested compounds scored in any of these assays.
SMILES,D1 antag,ERG Ets-DNA blk,D1 potentiator,D3 ag,D1 ag,DRD3 antagonist
CCOC(=O)N1CCN(C(=O)c2cc3c(-c4cccc(OC)c4)nn(C)c3s2)CC1,5,-7%,0,7,0,52
COc1ccc(CCC(C)N2CCC(Oc3ccc(C(=O)N4CCCC4)cc3)CC2)cc1 (stereo unspecified),1,5%,-6,-23,14,-20
NC(=O)C1CCN(C2CC(=O)NC2=O)CC1 (stereo unspecified),-37*,13%,-3,4,5,31
COC(=O)c1cccc(C(=O)Nc2ccc(F)cc2)n1,-7,-10%,3,-2,1,-62*
Cc1cc(NC(=O)c2cnc3c(-c4ccccc4)c(C)nn3c2C)ccc1Br,-8,-3%,-7,34*,6,·
COc1ccc(-c2nc(-c3ccc(Br)o3)no2)cc1,-17,1%,-7,0,3,19
CN1CCN(NC(=S)Nc2ccc(Oc3ccccc3)cc2)CC1,-11,2%,-3,-5,36*,-22
COc1ccc(NC(=S)NC2CC3CCC(C2)N3Cc2ccco2)cc1 (stereo unspecified),-64*,-13%,-6,-14,18,-22
N#CCCN(C(=O)COC(=O)c1cccc(S(=O)(=O)N2CCCC2)c1)c1ccc(F)cc1,0,0%,-9,17,3,18
COc1ccc(/C=C/c2ccc3c(Br)ccc(O)c3n2)cc1,27,15%,6,-20,3,?
Cc1cc(C)n(-c2ccc(C(=O)N3CCN(S(=O)(=O)c4ccc(C(C)C)cc4)CC3)cc2)n1,-14,4%,-5,10,1,-15
COc1cc(CNCc2c[nH]c3ccccc23)cc(OC)c1,-40*,-19%,-6,-12,26,-20
COc1ccc(C(=O)NCc2nnc(SCC(=O)NCc3ccco3)o2)cc1OC,-41*,0%,-1,1,2,3
CC(C)CNS(=O)(=O)c1ccc(CCC(=O)N2CCN(Cc3ccc4c(c3)OCO4)CC2)cc1,-33*,-3%,-2,1,16,143
NC(=O)CSc1nnc(-c2ccco2)n1N,2,3%,-4,29,1,-2
Cc1cc(NC(=O)CSc2nc(-c3cccs3)cc(C(F)(F)F)n2)no1,-16,·,-3,-14,6,-15
C=C(C)CC1Nc2ccccc2NC1CC(=C)C (stereo unspecified),-62*,-10%,1,-2,5,-5
C[C@]12CC[C@@H]3c4ccc(O)cc4CC[C@H]3[C@@H]1CC[C@@H]2OC(=O)CCC1CCCC1,·,25%,·,45*!,·,72
O=C(c1ccco1)N1CCN(S(=O)(=O)c2ccccc2)CC1,7,1%,-5,8,4,8
COc1ccc(C2CC3(O)CC(C#N)(C(=O)N3)C2(C#N)C#N)cc1 (stereo unspecified),-2,10%,3,-6,2,4
Cc1ccc(C(=O)C2CCN(S(=O)(=O)c3ccc(C(=O)O)cc3)CC2)cc1,1,-15%,-3,10,2,7
Oc1ccccc1Nc1nc(NCc2ccccc2)c2ccccc2n1,4,1%,4,8,1,5
CC(C)(C)c1ccc(CN2C3=NCCCN3c3ccccc32)cc1,-2,-4%,-9,-1,28,-63*
CCOc1ccc(NC2=NCC(=O)N2CCc2ccccc2)cc1,-65*,-1%,9,11,102*,3
CCOc1cc2c(cc1C(C)(C)C)NC(=O)CS2,-85*,-5%,-2,-2,0,6
SMILES,D1 antag,ERG Ets-DNA blk,D1 potentiator,D3 ag,D1 ag,DRD3 antagonist
COCC(=O)N1CCC(Oc2ccc(C(=O)NCc3cc(C)no3)cc2)CC1,-8,-6%,3,1,3,3
Cc1c(-c2cccc(NC(=O)Nc3ccccc3)c2)nc2ncccn12,-56*,-1%,1,-4,1,·
Cc1ccc(CN2CCN(Cc3cnc(C)s3)CC2CCO)cc1 (stereo unspecified),-2,-16%[15.4 µM],1,-15,7,-60*
NC(=O)CCC(=O)N1CCCC(C(=O)c2ccc3c4c(cccc24)CC3)C1 (stereo unspecified),1,-1%,-4,3,2,15
Cc1ccc(Nc2nnns2)cc1,-12,-13%,-4,-4,4,-6
CCOc1ccc(C(C)=O)cc1COC(=O)c1ccc2c(c1)NC(=O)CS2,-2,-1%,-1,3,3,13
COc1cc(C(=S)N2CCN(c3cccc(Cl)c3)CC2)ccc1O,-31*,1%,-3,4,4,0
CCOc1cccc(C2CC(=O)Nc3cc4c(cc32)OCCO4)c1 (stereo unspecified),-32*,1%,0,1,45*,·
CC(C)(C)c1ccc(C(=O)CSc2nc3ccccc3c(=O)[nH]2)cc1,·,0%,-2,34*,1,47
COCCCNC(=O)CCc1c(C)nc2cc(-c3ccc(Cl)cc3)nn2c1C,-54*,14%,-5,-9,7,·
CC1CCN(C(=O)COC(=O)c2n[nH]c3ccccc23)CC1,-6,8%,-1,-12,2,-54*
CCC(C)Sc1cccc(-c2nc3ccc(C)cn3c2NCc2ccccc2)c1 (stereo unspecified),-3,12%,-2,17,0,43
CCOc1ccc(S(=O)(=O)Nc2cccc(OC)c2)cc1,-5,-1%,-3,15,18,-5
Cc1cc(NC(=O)Cn2cc(C(F)(F)F)cc(Cl)c2=O)no1,6,-1%,-2,-3,0,15
COc1ccc(N(CC(=O)N/N=C/c2cccnc2)S(=O)(=O)c2ccc(C)cc2)cc1OC,-52*,-13%,-5,3,3,1
COc1cccc(CN(C(=O)c2cccc(OC)c2)C2CCS(=O)(=O)C2)c1 (stereo unspecified),50,4%,-6,0,5,19
C/C(CC(=O)Nc1cccc(C(F)(F)F)c1)=N\NC(=O)Cc1ccccc1,4,9%,-11,1,5,-1
CNC(=S)NC1CC2CCCC(C1)N2Cc1ccco1 (stereo unspecified),-24,·,-4,-30,4,-10
CCOc1ccc(C(=O)Cc2ccc3oc(C(=O)O)cc3c2)c(O)c1,4,-10%,-3,-19,2,-62*
Cc1c(C(=O)N(C)C)sc2nc(-c3ccccn3)[nH]c(=O)c12,-4,0%,-2,1,2,-57*
CCOC(=O)c1ccc(NC(=O)CSc2cc(-c3ccccc3)nc(C)n2)cc1,3,0%,-1,2,11,·

# Screening results: PubChem, National Center for Advancing Translational Sciences (NCATS)
